Assay in all cases: NCI-60 one-dose screen, 48 h (100 = growth as untreated, 0 = no growth, -100 = all killed)
Settings in all cases: 10 µM unless noted

Assay [1] deals with DU-145 prostate.
The test system of assay [2] is K-562 leukemia.
The test system of assay [3] is MALME-3M melanoma.
For assay [4], the system named is RXF 393 renal.
The subject of assay [5] is SF-268 CNS.
Assay [6] has as its system SF-295 CNS.
Assay [7] deals with SF-539 CNS.
The subject of assay [8] is UACC-257 melanoma.
Assay [9] relates to M14 melanoma.
Assay [10] has as its system HCT-15 colon.
The test system of assay [11] is HT29 colon.
The subject of assay [12] is SNB-75 CNS.
Assay [13] deals with SNB-19 CNS.
Assay [14] deals with U251 CNS.
The test system of assay [15] is PC-3 prostate.
Assay [16] deals with SK-MEL-5 melanoma.
Assay [17] concerns UACC-62 melanoma.
Assay [18] relates to LOX IMVI melanoma.
Assay [19] relates to SK-MEL-28 melanoma.
The subject of assay [20] is MDA-MB-231 breast.

Compounds without any hit were thinned out: in the full panel of roughly 83,000, 20% have a hit.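 Note: values are percent growth. 100 is the growth of untreated cells, values between 100 and 0 indicate rising inhibition; between -100 and 0 indicates cell death.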 Unmarked numbers belong to inactive results. Activity calls are given as the source filed them. Rule for the calls: active = growth percent below 10; inactive = the rest.

For `COC1=C(C)C(=O)c2c(c(CCCl)c3n2CCC3OC(C)=O)C1=O` (centres undefined), the growth in assay [1] was -9.56% (active); in [2], 12.7%; in [3] it was -64.3% (active); in assay [4], -54.3% (active); in [5], 10.4%; in assay [6], -11.7% (active). The growth in [7] was -41.7% (active); in [8], -50.2% (active); in [9], -46.3% (active); in assay [10] it was 1.95% (active); in assay [11], -15.6% (active); in assay [12] it was -44.6% (active). For the same compound, the growth in [13] was 1.56% (active); in assay [14], -9.94% (active); in [15], -10.6% (active); in assay [16] it was -66.7% (active); in assay [17], -71% (active); in [18] it was -34.8% (active). Moreover, the growth in assay [19] is -32% (active).
Take `CCCCC[C@H](O)C/C=C1/C(=O)C=C[C@@H]1C/C=C\CCCC(=O)O`: the growth in assay [1] was 67.8%; in assay [2], 30.1%; in [3], 116%; in assay [4], 87.9%; in [5] it was 67%; in assay [6] it was 93.7%. Besides, the growth is 92.8% in assay [7]; 85.8% in [8]; 70.1% in assay [9]; 69.5% in assay [10]; 59.8% in assay [11]; 79.1% in assay [12]. The growth is 83.4% in assay [13]; 43.8% in assay [14]; 78.4% in assay [15]; 82.8% in assay [16]; 60.9% in assay [17]; 6.2% (active) in [18]. The growth in assay [19] is 66.4%.
Turning to `COc1cccc(Cc2cc(-c3ccccc3)nn(CC(=O)c3ccccc3)c2=O)c1`, the growth in assay [1] is 63.3%; in assay [2] it was 22.5%; in assay [3], 97.1%; in assay [4] it was 60.1%; in [5] it was 54%; in [6], 68.1%. In addition, the growth was 49.9% in assay [7]; 95% in assay [8]; 60.3% in [9]; 20.2% in assay [10]; 36.6% in assay [11]; 50.9% in [12]. Also, the growth in [13] is 58%; in assay [14] it was 37.1%; in assay [15], 41.4%; in assay [16] it was 39.4%; in assay [17], 45.9%; in assay [18], 11.8%. For the same compound, the growth in assay [19] was 73.2%.
Take `CCCCCCCNC(=O)CCCNc1ncnc2c1ncn2-c1cccc(C(C)O)c1` (centres undefined): the growth in [1] was 94.4%; in assay [2], 41.6%; in assay [3], 84.8%; in assay [4] it was 89.9%; in assay [5] it was 83.8%; in [6], 93.6%. In addition, the growth in assay [7] was 94.1%; in [8] it was 121%; in [9] it was 89.3%; in [10], 87.2%; in assay [11], 93.7%; in [12] it was 104%. For the same compound, the growth in assay [13] is 96.3%; in assay [14] it was 96.9%; in assay [15], 85%; in assay [16], 85.9%; in assay [17] it was 90.3%; in assay [18], 101%. In [19], the growth was 96.2%.
Turning to `COc1cc(C(=O)/C=C/c2ccc(OCCCCCC[P+](c3ccccc3)(c3ccccc3)c3ccccc3)cc2)cc(OC)c1OC`, the growth in assay [1] was -1.64% (active); in [2] it was 0.54% (active); in assay [3], -37.9% (active); in assay [20] it was -15.1% (active); in [4], -47.3% (active); in [5] it was -6.6% (active). The growth in assay [6] is -23.4% (active); in [7], -86.2% (active); in [8], -21.4% (active); in assay [10], -54.7% (active); in assay [11], -14.1% (active); in [12], -11.1% (active). The growth in assay [13] is -73.3% (active); in assay [14], -100% (active); in [15], -54.9% (active); in assay [17] it was -80.3% (active); in assay [18] it was -100% (active); in assay [19] it was -60.4% (active).
For the compound `CN1CCN(c2ccc(-c3ccc4ncc(C#N)c(Nc5ccc(F)c(Cl)c5)c4c3)cc2)CC1`, the growth was 29.1% in assay [1]; 0.404% (active) in assay [2]; -63.5% (active) in assay [3]; 76.8% in assay [20]; 27.3% in assay [4]; 50.8% in [5]. Also, the growth was 69.6% in assay [6]; 54.3% in assay [7]; -0.414% (active) in assay [8]; -12.9% (active) in [10]; 18.2% in assay [11]; 75.5% in [12]. Moreover, the growth was 72.7% in assay [13]; 50% in [14]; 45.8% in [15]; 69.7% in assay [17]; 43% in [18]; -43.1% (active) in assay [19].
As for `CCC(C)(c1cc(C(C)(C)C)c(O)c(C(C)(C)C)c1)c1cc(C(C)(C)C)c(O)c(C(C)(C)C)c1`, the growth in assay [1] is 101%; in assay [2], 91.4%; in [3], 94%; in [4], 104%; in [5] it was 95.4%; in [6] it was 96.6%. Besides, the growth in assay [7] was 105%; in assay [8], 94.8%; in [9], 98.5%; in assay [10] it was 105%; in [11], 96.3%; in [12] it was 83.4%. For the same compound, the growth was 104% in assay [13]; 98.6% in assay [14]; 101% in assay [15]; 91.8% in assay [17]; 103% in assay [18]; 106% in assay [19].
On to `CC1Cc2c(ncn3c(-c4ccc(F)cc4)nnc23)N(C)c2ccccc21` (centres undefined), for which the growth in assay [1] is 63.8%; in assay [2], 70.4%; in [3] it was 37.4%; in [4], 66.4%; in [5], 56.6%; in assay [6] it was 74.1%. The growth is 74.9% in assay [7]; 69.7% in assay [8]; 59.4% in assay [9]; 72% in assay [10]; 18.3% in assay [11]; -7.85% (active) in assay [12]. Further, the growth was 48.5% in [13]; 39.3% in assay [14]; 63% in assay [15]; 96.7% in assay [16]; 73.5% in assay [17]; 12.6% in assay [18]. Besides, in assay [19], the growth was 85.4%.

The record behind these values is PubChem BioAssay (NCI).
